{"source": "PubChem BioAssay AID463173", "about": "(ICCB-Longwood Screening Facility, Harvard Medical School, 2010)", "note": "Out of some 52,000 compounds screened, about 4,300 (8.3%) were called active. The entries come from a sample that favours actives as a whole. Values without a mark were called inactive. Rule as the data show it: active = survival mostly below about 52% (no sharp cut-off); inactive = mostly above about 56%."}
{"test_system": "DeltatarO mutant", "assay": "S. aureus survival, RN4220 and DeltatarO strains – OD600, teichoic acid synthesis inhibitors, primary screen (AID 463173)", "settings": "S. aureus RN4220 wild type/DeltatarO growth, OD600, 18 h, stronger effect = lower value, screened at 18.75 µg/mL (by protocol)"}
{"molecule": "Cc1ccc(O)c(NC(=O)CCS(=O)(=O)c2nc(-c3cccs3)cc(C(F)(F)F)n2)c1", "survival": "51%"}
{"molecule": "COc1ccc(-c2nsc(NC(=O)c3ccccc3Br)n2)cc1", "survival": "34% (active)"}
{"molecule": "Cc1ccc(NC(=O)/C(C#N)=C/c2cn(CC(=O)NCc3ccco3)c3ccccc23)cc1Cl", "survival": "64%"}
{"molecule": "CCCSCCCNC(=O)c1cc2n(n1)CCCN(Cc1ccc(C)cc1)C2=O", "survival": "89%"}
{"molecule": "COc1cccc(-c2cn3c(n2)sc2cc(C(=O)NCCc4ccccc4)ccc23)c1", "survival": "38% (active)"}
{"molecule": "Cc1cc(NC(=O)c2ccco2)cc(-c2nc3cc(Cl)ccc3o2)c1O", "survival": "79%"}
{"molecule": "Cc1ccc(-n2ncc(C(=O)NCc3ccccn3)c2C2CCN(C(=O)OC(C)(C)C)CC2)cc1C", "survival": "102%"}
{"molecule": "COc1ccc(C(=O)Nc2nc3c(s2)CCc2cc(OC)ccc2-3)cc1", "survival": "35% (active)"}
{"molecule": "Cc1ccc2oc(C(=O)Nc3sc4c(c3C(=O)NCc3ccccc3)CCCC4)cc(=O)c2c1", "survival": "66%"}
{"molecule": "CCCn1c2ccccc2c2cnn(CC(=O)NCCCOC(C)C)c(=O)c21", "survival": "-5% (active)"}
{"molecule": "COc1ccc(CC(=O)NCc2nc3cccnc3n2Cc2ccccc2)cc1", "survival": "80%"}
{"molecule": "Cc1ccc(S(=O)(=O)Nc2cc(Cl)c3oc4c(c3c2)CCCC4)cc1", "survival": "117%"}
{"molecule": "Clc1ccc(CCNC(c2cccc(Cl)c2)c2nnc(-c3ccccc3)o2)cc1", "note": "(stereo not drawn)", "survival": "11% (active)"}
{"molecule": "Nc1ccc(-c2ccc(N)cc2C(F)(F)F)c(C(F)(F)F)c1", "survival": "91%"}
{"molecule": "CCOCCCNc1nc2cc(OC)c(OC)cc2c2nc(-c3ccccc3)nn12", "survival": "44% (active)"}
{"molecule": "Cc1ccc(NC2=C(c3ccc(C(F)(F)F)cc3)C(=O)c3ccccc32)cc1C", "survival": "69%"}
{"molecule": "O=C(CCCn1c(=O)c2ccccc2n(CC(=O)Nc2cccc(Cl)c2)c1=O)NCc1ccc2c(c1)OCO2", "survival": "76%"}
{"molecule": "Cc1cccc(NC(=O)c2c(NC(=O)c3ccccc3)sc3c2CCCC3)c1", "survival": "61%"}
{"molecule": "COc1ccc(NC(=O)C(Cc2ccccc2)n2cccc2)cc1OC", "note": "(stereo not drawn)", "survival": "79%"}
{"molecule": "N=c1n(CCN2CCCCC2)c2ccccc2n1CC(O)COc1ccccc1", "note": "(stereo not drawn)", "survival": "163%"}
{"molecule": "CCc1cccc(NC(=O)Cn2nc3c4cc(F)ccc4n(Cc4cccc(C)c4)cc-3c2=O)c1", "survival": "84%"}
{"molecule": "CCC(Oc1ccc(F)cc1)C(=O)Nc1nc(-c2ccc(F)cc2)ns1", "note": "(stereo not drawn)", "survival": "-2% (active)"}
{"molecule": "CCOCCCn1c(SCC(=O)Nc2cc(C)ccc2C)nc2c(oc3ccccc32)c1=O", "survival": "90%"}
{"molecule": "Cc1ccccc1NS(=O)(=O)c1nnc(NC(=O)c2ccc(Cl)cc2)s1", "survival": "41% (active)"}
{"molecule": "O=C(CSc1nc2ccsc2c(=O)n1Cc1ccccc1F)NCc1ccccc1", "survival": "122%"}
{"molecule": "COC(=O)c1ccccc1NC(=O)CCc1c(C)nc2cc(-c3ccc(Cl)cc3)nn2c1C", "survival": "41% (active)"}
{"molecule": "COc1ccc(NC(=O)c2ccco2)cc1NC(=O)COc1cc(C)cc(C)c1", "survival": "121%"}
{"molecule": "CC(NC(=O)CSc1n[nH]c(-c2ccccc2Cl)n1)c1nc2ccccc2[nH]1", "note": "(stereo not drawn)", "survival": "72%"}
{"molecule": "CC1CCCCN1CC(=O)N1CCCc2c1c(=O)oc1ccc(OCc3ccccc3)cc21", "note": "(stereo not drawn)", "survival": "77%"}
{"molecule": "COc1ccc(C(=O)NCc2ccc3c(c2)CCN3C(C)=O)cc1OC", "survival": "83%"}
{"molecule": "CCOc1cccc(C(=O)Nc2ccc3oc(-c4cccnc4)nc3c2)c1", "survival": "56%"}
{"molecule": "Cc1ccc(NC(=O)C2CCCN(S(=O)(=O)c3cccc4nsnc34)C2)c(C)c1", "note": "(stereo not drawn)", "survival": "83%"}
{"molecule": "CCOC(=O)C1CCN(C(=O)c2ccc3c(=O)n4nc(Nc5ccccc5)sc4nc3c2)CC1", "survival": "117%"}
{"molecule": "Cc1ccc2oc(-c3cccc(NC(=O)c4cccc5c(Cl)cccc45)c3)nc2c1", "survival": "51% (active)"}
{"molecule": "COc1cc(C)ccc1OCCSc1nc2ccc(NC(=O)c3ccco3)cc2s1", "survival": "62%"}
{"molecule": "Clc1cccc(-c2ccc(CNCCSc3nnnn3-c3ccccc3)o2)c1", "survival": "30% (active)"}
{"molecule": "Cc1cc2c(cc3c(SCc4ccccc4Cl)nnc(C)n32)o1", "survival": "49% (active)"}
{"molecule": "CCOC(=O)c1c(C)oc2ccc(N(C(C)=O)S(=O)(=O)c3c(C)cc(C)cc3C)cc12", "survival": "168%"}
{"molecule": "O=C(/C=C/c1ccccc1)C1=C(O)C(=O)N(CCO)C1c1ccc2c(c1)OCO2", "note": "(stereo not drawn)", "survival": "79%"}
{"molecule": "CC(C)C(=O)Nc1ccc(NC(=O)c2ccccc2)nc1", "survival": "87%"}
{"molecule": "Cc1cc(OC(=O)c2cccs2)cc(OC(=O)c2cccs2)c1", "survival": "99%"}
{"molecule": "COC(=O)c1cc(NC(=O)c2nn(C)c3c2CSc2ccccc2-3)cc(C(=O)OC)c1", "survival": "88%"}
{"molecule": "CCN1CCOC(=O)C1CC(=O)Nc1ccc(C(C)=O)cc1", "note": "(stereo not drawn)", "survival": "59%"}
{"molecule": "CCCNC(=O)Cn1c(=O)n(CC2CCC(C(=O)NC)CC2)c(=O)c2sccc21", "note": "(stereo not drawn)", "survival": "87%"}
{"molecule": "Cc1ccc(CNc2nc3ccccc3n3c(C)nnc23)cc1", "survival": "88%"}
{"molecule": "COC(=O)c1ccccc1NC(=O)Cn1cnc2sc(C)c(S(=O)(=O)N3CCC(C)CC3)c2c1=O", "survival": "59%"}
{"molecule": "O=c1oc2ccc3ccccc3c2cc1-c1nnc(Nc2cccc(C(F)(F)F)c2)s1", "survival": "81%"}
{"molecule": "Cn1c(=O)c2cc(C(=O)N3CCN(c4ccc(Cl)cc4)CC3)sc2c2ccccc21", "survival": "56% (active)"}
{"molecule": "N#CC(=C1CCN(Cc2ccccc2)CC1)c1ccccc1", "survival": "85%"}
{"molecule": "Cn1c(=O)c(C(=O)NCCN2CCNCC2)c(O)c2ccccc21", "survival": "68%"}
{"molecule": "CC(=O)N/C(N)=N\\c1nc(C)c2ccc(C)cc2n1", "survival": "73%"}
{"molecule": "CCN(CC)CCNC(=O)c1ccc(CSc2nc3ccncc3n2Cc2cccc(F)c2)cc1", "survival": "92%"}
{"molecule": "Cc1ccc(-c2nc(C)c(CCNS(=O)(=O)c3ccccc3F)s2)cc1", "survival": "76%"}
{"molecule": "Cc1ccccc1C(=O)Nc1ccccc1C(=O)OCc1cc(=O)n2ccsc2n1", "survival": "77%"}
{"molecule": "CCOc1cccc2cc(-c3nc(-c4ccc(Cl)cc4)c(C)s3)c(=O)oc12", "survival": "105%"}
{"molecule": "Fc1ccc(Nc2nc(SCc3ccc(Cl)cc3)nc3ccccc23)cc1", "survival": "92%"}
{"molecule": "COc1ccc(CCCc2nnc(SCC(=O)Nc3cc(F)ccc3C)o2)cc1", "survival": "64%"}
{"molecule": "CCCc1oc2ccc(NS(=O)(=O)c3ccc(OCC)cc3)cc2c1C(=O)OCC", "survival": "65%"}
{"molecule": "CCOC(=O)c1cnc2cc(C(F)(F)F)ccc2c1Nc1cc(C)ccc1OC", "survival": "71%"}
{"molecule": "CCOC(=O)c1ccccc1NC(=O)CSc1ccc(-c2sc(C)nc2C)nn1", "survival": "91%"}
{"molecule": "COc1ccc2c(C)cc(SCC(=O)Nc3nsc(-c4ccc(C(C)(C)C)cc4)n3)nc2c1", "survival": "56%"}
{"molecule": "Cc1cccc(NC(=O)Nc2cccs2)c1C", "survival": "93%"}
{"molecule": "CCCn1c2ccccc2c2cnn(CC(=O)Nc3ccc(C)cc3Br)c(=O)c21", "survival": "94%"}
{"molecule": "Cn1c(C(=O)NCCc2ccccc2)cc2cc(S(=O)(=O)N3CCCCC3)ccc21", "survival": "94%"}
{"molecule": "Cc1cc(C)c2c(=O)cc(C(=O)Nc3ccccc3Cl)oc2c1", "survival": "62%"}
{"molecule": "COc1cc(C2C(C(=O)OCC(C)C)=C(C)N=C3SCCC(=O)N32)ccc1OCc1ccccc1", "note": "(stereo not drawn)", "survival": "46% (active)"}
{"molecule": "COC(=O)c1ccc([C@@H]2Nc3c(cccc3C(F)(F)F)[C@@H]3C=CC[C@@H]32)cc1", "survival": "-3% (active)"}
{"molecule": "CC(=O)Nc1ccc(NS(=O)(=O)c2c(C(=O)N3CCCCCC3)c(C)n(C)c2C)cc1", "survival": "66%"}
